# Source: the supplement of paper PMC12282887
# ± gives the standard deviation of the averaged measurements.
# Legend:
# Test in all cases: promoter activity interaction Z-score (Lux/OD deviation from empty-vector control); higher = stronger promoter induction by the compound
# [1] = tested on: E. coli BW25113 acrABp lux reporter
# How it was run: (§1)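 E. coli BW25113 luxCDABE reporter strains grew at 37°C in 40 µl LB Lennox in 384-well plates, with OD600 and luminescence read every 30 min for 12 h. After integration over 0–8 h for wild type or 1–9 h for deletion strains, wells under 10% of the median growth value were removed. Each score is the Z-transformed residual of growth-normalised luminescence fitted against a control.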
# [2] = tested on: E. coli BW25113 micFp lux reporter
# How it was run: as §1
# [3] = tested on: E. coli BW25113 ompFp lux reporter
# How it was run: as §1
# [4] = tested on: E. coli BW25113 robp lux reporter
# How it was run: as §1
# [5] = tested on: E. coli BW25113 soxSp lux reporter
# How it was run: as §1
# [6] = tested on: E. coli BW25113 tolCp lux reporter
# How it was run: as §1
# [7] = 0.0012 µg/ml, genetic background: wild type
# [8] = 0.0012 µg/ml, genetic background: ΔmarA
# [9] = 0.0012 µg/ml, genetic background: Δrob
# [10] = 0.0012 µg/ml, genetic background: ΔsoxS
# [11] = 0.0025 µg/ml, genetic background: wild type
# [12] = 0.0025 µg/ml, genetic background: ΔmarA
# [13] = 0.0025 µg/ml, genetic background: Δrob
# [14] = 0.0025 µg/ml, genetic background: ΔsoxS
# [15] = 0.005 µg/ml, genetic background: wild type
# [16] = 0.005 µg/ml, genetic background: ΔmarA
# [17] = 0.005 µg/ml, genetic background: Δrob
# [18] = 0.005 µg/ml, genetic background: ΔsoxS
# [19] = 0.0099 µg/ml, genetic background: wild type
# [20] = 0.0099 µg/ml, genetic background: ΔmarA
# [21] = 0.0099 µg/ml, genetic background: Δrob
# [22] = 0.0099 µg/ml, genetic background: ΔsoxS
compound,measurement,setting,value
O=C(O)c1cn(C2CC2)c2cc(N3CCNCC3)c(F)cc2c1=O [Ciprofloxacin],promoter activity interaction Z-score,[1]; [7],-0.0508 ± 0.0034
same,promoter activity interaction Z-score,[1]; [8],0.353 ± 0.13
same,promoter activity interaction Z-score,[1]; [9],0.173 ± 0.043
same,promoter activity interaction Z-score,[1]; [10],0.42 ± 0.15
same,promoter activity interaction Z-score,[1]; [11],0.086 ± 0.043
same,promoter activity interaction Z-score,[1]; [12],0.398 ± 0.6
same,promoter activity interaction Z-score,[1]; [13],0.0723 ± 0.032
same,promoter activity interaction Z-score,[1]; [14],0.345 ± 0.36
same,promoter activity interaction Z-score,[1]; [15],-0.0602 ± 0.085
same,promoter activity interaction Z-score,[1]; [16],0.14 ± 0.38
same,promoter activity interaction Z-score,[1]; [17],-0.262 ± 0.024
same,promoter activity interaction Z-score,[1]; [18],0.245 ± 0.15
same,promoter activity interaction Z-score,[1]; [19],3.2 ± 0.99
same,promoter activity interaction Z-score,[2]; [7],-0.234 ± 0.19
same,promoter activity interaction Z-score,[2]; [8],0.0327 ± 0.0091
same,promoter activity interaction Z-score,[2]; [9],-0.0152 ± 0.072
same,promoter activity interaction Z-score,[2]; [10],0.0125 ± 0.049
same,promoter activity interaction Z-score,[2]; [11],-0.177 ± 0.22
same,promoter activity interaction Z-score,[2]; [12],0.0702 ± 0.0035
same,promoter activity interaction Z-score,[2]; [13],0.0396 ± 0.11
same,promoter activity interaction Z-score,[2]; [14],0.236 ± 0.43
same,promoter activity interaction Z-score,[2]; [15],0.0988 ± 0.0042
same,promoter activity interaction Z-score,[2]; [16],0.222 ± 0.086
same,promoter activity interaction Z-score,[2]; [17],0.149 ± 0.08
same,promoter activity interaction Z-score,[2]; [18],0.0364 ± 0.036
same,promoter activity interaction Z-score,[2]; [19],-0.518 ± 0.27
same,promoter activity interaction Z-score,[2]; [20],-0.126 ± 0.0091
same,promoter activity interaction Z-score,[2]; [21],-0.163
same,promoter activity interaction Z-score,[2]; [22],-0.0606 ± 0.43
same,promoter activity interaction Z-score,[3]; [7],-0.438 ± 0.12
same,promoter activity interaction Z-score,[3]; [8],-0.0468 ± 0.33
same,promoter activity interaction Z-score,[3]; [9],-0.155 ± 0.71
same,promoter activity interaction Z-score,[3]; [10],0.116 ± 0.044
same,promoter activity interaction Z-score,[3]; [11],-0.471 ± 0.096
same,promoter activity interaction Z-score,[3]; [12],-0.00111 ± 0.52
same,promoter activity interaction Z-score,[3]; [13],-0.691 ± 0.58
same,promoter activity interaction Z-score,[3]; [14],0.136 ± 0.14
same,promoter activity interaction Z-score,[3]; [15],-0.511 ± 0.028
same,promoter activity interaction Z-score,[3]; [16],-0.0342 ± 0.14
same,promoter activity interaction Z-score,[3]; [17],-0.495 ± 0.56
same,promoter activity interaction Z-score,[3]; [18],-0.279 ± 0.43
same,promoter activity interaction Z-score,[3]; [19],-0.587 ± 0.72
same,promoter activity interaction Z-score,[4]; [7],0.0678 ± 0.12
same,promoter activity interaction Z-score,[4]; [8],0.253 ± 0.13
same,promoter activity interaction Z-score,[4]; [9],0.0957 ± 0.66
same,promoter activity interaction Z-score,[4]; [10],1.22 ± 0.77
same,promoter activity interaction Z-score,[4]; [11],0.3 ± 0.26
same,promoter activity interaction Z-score,[4]; [12],-0.0277 ± 0.16
same,promoter activity interaction Z-score,[4]; [13],0.0548 ± 0.78
same,promoter activity interaction Z-score,[4]; [14],1.24 ± 1.1
same,promoter activity interaction Z-score,[4]; [15],0.247 ± 0.46
same,promoter activity interaction Z-score,[4]; [16],0.267 ± 0.41
same,promoter activity interaction Z-score,[4]; [17],-0.0594 ± 0.79
same,promoter activity interaction Z-score,[4]; [18],0.171 ± 0.16
same,promoter activity interaction Z-score,[4]; [19],-0.624 ± 0.76
same,promoter activity interaction Z-score,[4]; [20],-0.611
same,promoter activity interaction Z-score,[5]; [7],-0.0335 ± 0.15
same,promoter activity interaction Z-score,[5]; [8],0.12 ± 0.047
same,promoter activity interaction Z-score,[5]; [9],0.0163 ± 0.22
same,promoter activity interaction Z-score,[5]; [10],0.466 ± 0.26
same,promoter activity interaction Z-score,[5]; [11],-0.17 ± 0.048
same,promoter activity interaction Z-score,[5]; [12],0.0948 ± 0.18
same,promoter activity interaction Z-score,[5]; [13],-0.0974 ± 0.25
same,promoter activity interaction Z-score,[5]; [14],0.326 ± 0.014
same,promoter activity interaction Z-score,[5]; [15],0.14 ± 0.19
same,promoter activity interaction Z-score,[5]; [16],0.125 ± 0.098
same,promoter activity interaction Z-score,[5]; [17],0.0524 ± 0.27
same,promoter activity interaction Z-score,[5]; [18],0.682 ± 0.7
same,promoter activity interaction Z-score,[5]; [19],0.127 ± 0.063
same,promoter activity interaction Z-score,[5]; [20],0.0874 ± 0.13
same,promoter activity interaction Z-score,[5]; [21],-0.378 ± 0.17
same,promoter activity interaction Z-score,[5]; [22],3.89 ± 2.3
same,promoter activity interaction Z-score,[6]; [7],0.3 ± 0.42
same,promoter activity interaction Z-score,[6]; [8],0.215 ± 0.83
same,promoter activity interaction Z-score,[6]; [9],-0.563 ± 1
same,promoter activity interaction Z-score,[6]; [10],0.363 ± 0.45
same,promoter activity interaction Z-score,[6]; [11],0.307 ± 0.13
same,promoter activity interaction Z-score,[6]; [12],-0.633 ± 0.058
same,promoter activity interaction Z-score,[6]; [13],-0.452 ± 0.41
same,promoter activity interaction Z-score,[6]; [14],0.599 ± 0.74
same,promoter activity interaction Z-score,[6]; [15],0.224 ± 0.038
same,promoter activity interaction Z-score,[6]; [16],0.452 ± 0.24
same,promoter activity interaction Z-score,[6]; [17],-0.267 ± 1.4
same,promoter activity interaction Z-score,[6]; [18],0.965 ± 0.61
same,promoter activity interaction Z-score,[6]; [19],-0.238 ± 0.84
same,promoter activity interaction Z-score,[6]; [20],0.207 ± 0.2
same,promoter activity interaction Z-score,[6]; [21],-2.22 ± 0.97
same,promoter activity interaction Z-score,[6]; [22],1.85 ± 0.19
